40 compounds from PubChem BioAssay (Tox21) can be followed below.

Unmarked numbers belong to inactive results. Entries that show only a call come without a potency. Calls of active or inactive are those of the source. Calls follow the shape of the dose curve; as a rule, active = well fitted curve in the direction sought with a large enough effect in the repeat runs; inconclusive = weak or mixed curves; inactive = flat fitted curve, though single readings scatter.
Potency is read from the fitted curve at half-maximal effect; tags tell the direction and shape of the fitted curve or compound fluorescence and quenching.

This assay in a line: qHTS assay to test for compound auto fluorescence at 535 nm (green) in HEK293 cells (AID 720680). Conditions: green autofluorescence 485/535 nm; series mostly up to 91.3 µM. The text has this: U.S. Tox21 Program National Center for Advancing Translational Sciences [NCATS] NIH Chemical Genomics Center [NCGC] U.S. Environmental Protection Agency [EPA] National Institutes of Environmental Health Sciences [NIEHS] National Toxicology Program [NTP] U.S. Food and Drug Administration [FDA] Tox21 Assay Overview: Compound auto fluorescence often interferes with screening of the compound library against various biological targets and signaling pathways. Some of these compounds may have fluorophoric properties. Such properties may interfere with the assay outputs resulting in false positives and/or negatives. To decrease such complications and ensure the compound activities are relevant in terms of biological response, the Tox21 10K compound library was screened for auto fluorescence. From the fluorophores used as reporter signals in our screening assays, the auto fluorescence equivalencies of compounds against three fluorophores have been evaluated: Triamterene, Fluorescein and Rose Bengal sodium for blue, green and red fluorescence, respectively. The fluorescence intensities were measured using Excitation/Emission wavelengths at 405/460nm, 485/535nm and 540/590nm for blue, green and red labels, respectively. This assay includes the green fluorescence data.
Tox21 Assay Protocol Summary: 2,000 HEK293 cells in 5 uL of culture medium containing 10% dialyzed FBS per well were dispensed into black wall/clear bottom 1536-well plates using a Multidrop Combi Dispenser (Thermo Scientific). The assay plates were incubated for 4-5 hr at 37C to allow cell attachment to the well bottom, followed by the transfer of 23 nL compound or DMSO vehicle by a pintool work station (Kalypsys, San Diego, CA). After the assay plates were incubated overnight at 37C and 5% CO2, fluorescence intensities in the assay plates were measured by an Envision (PerkinElmer, Shelton, CT) plate reader using three labels for measuring blue, green and red fluorescence at […] 460, 535 and 590nm respectively.
Regarding `CNCC[C@H](Oc1cccc2ccccc12)c1cccs1`, the Potency result is “inactive”.

In the case of `CC(C)OC(=O)c1cc(C(=O)OC(C)C)cc([N+](=O)[O-])c1`, the Potency entry is “inactive”.

With `CCN=c1cc2oc3cc(NCC)c(C)cc3c(-c3ccccc3C(=O)OCC)c-2cc1C`, the Potency was 39.8 µM [fluorescent] (active).

`c1cc2c3c(c1)ccc1cccc(c13)C2`: the Potency entry is “inactive”.

For `CCNc1nc(NC(C)CC)nc(OC)n1` (stereo not given), the Potency result was “inactive”.

Turning to `CCN1CCN(c2cc(-c3ccc(F)cc3)c3c(n2)CCCCCC3)CC1`, the Potency entry is “inactive”.

Take `CC=O`: the Potency result is “inactive”.

Turning to `O=C1Nc2ccc(Cl)cc2[C@@](C#CC2CC2)(C(F)(F)F)O1`, the Potency result was “inactive”.

For the compound `CSc1ccc2c(c1)N(CCC1CCCCN1C)c1ccccc1S2` (stereo not given), the Potency result was “inactive”.

Regarding `NCCCCCCNCCCCCCN`, the Potency entry is “inactive”.

With `Nc1ccc2cc3ccc(N)cc3nc2c1`, the Potency is 11.2 µM [fluorescent] (active).

With `O=Cc1ccc(F)cc1`, the Potency entry is “inactive”.

As to `Cc1cn[nH]c1`, the Potency result was “inactive”.

Consider `CC(C)(C)CC(C)(C)c1ccccc1O`, for which the Potency result was “inactive”.

As to `CCC(=O)OCCc1ccccc1`, the Potency result was “inactive”.

Turning to `NC(=O)c1ccccc1N`, the Potency result is “inactive”.

In the case of `c1ccc(Sc2ccccc2)cc1`, the Potency entry was “inactive”.

As for `C=C(C)C(=O)OCCC[Si](Cl)(Cl)Cl`, the Potency result is “inactive”.

On to `O=C1NCN(c2ccccc2)C12CCN(CCCC(c1ccc(F)cc1)c1ccc(F)cc1)CC2`, for which the Potency result is “inactive”.

As for `O=C1NC2CCCCN2C12CCN(CCCN1c3ccccc3CCc3ccc(Cl)cc31)CC2` (stereo not given), the Potency entry was “inactive”.

Regarding `CCN(CC)CCOc1ccc(C(O)(Cc2ccc(Cl)cc2)c2ccc(C)cc2)cc1` (stereo not given), the Potency entry was “inactive”.

Turning to `CCCCCCCCCCCCCCNCCO`, the Potency result is “inactive”.

As to `Cc1cccc(C)c1NC(=O)CN1CCN(CCCC(c2ccc(F)cc2)c2ccc(F)cc2)CC1`, the fluorescence, % of fluorescein was 0.0034% [at 18.6 µM].

In the case of `CCCCCCCC/C=C\CCCCCCCC(=O)NCc1ccc(O)c(OC)c1`, the Potency result was “inactive”.

For `Cc1c(-c2ccc(O)cc2)n(Cc2ccc(OCCN3CCCCCC3)cc2)c2ccc(O)cc12`, the Potency result was “inactive”.

In the case of `CCCSS/C(CCO)=C(\C)N(C=O)Cc1cnc(C)nc1N`, the Potency result was “inactive”.

As to `NC(=O)c1nc(-c2cccc(-c3cc(F)ccc3OCC(F)(F)C(F)(F)F)c2)n[nH]1`, the Potency entry is “inactive”.

Take `Cc1c(C(=O)O)cccc1[N+](=O)[O-]`: the Potency result was “inactive”.

In the case of `C[C@@]12C(=O)OC(=O)[C@]1(C)C1CCC2O1`, the fluorescence, % of fluorescein is 0.0141% [at 18.6 µM].

For `CN(C)CCOC(c1ccccc1)c1ccccc1` (tested in a mixture with another compound), the Potency result was “inactive”.

As to `C[C@@H]1CC[C@H]2C(C)(C)[C@H]3C[C@@]12CC[C@@]3(C)O`, the Potency result is “inactive”.

As to `Cc1occc1SSc1ccoc1C`, the Potency entry is “inactive”.

On to `CCCC(CC)CCCCCCCN` (stereo not given), for which the Potency result is “inactive”.

For `CCCCCCC(C)OC(=O)COc1nc(F)c(Cl)c(N)c1Cl` (stereo not given), the Potency result was “inactive”.

As for `C=CC(=O)OCC(O)COc1ccccc1` (stereo not given), the Potency result is “inactive”.

With `CN(Cc1cc(Br)cc(Br)c1N)C1CCCCC1`, the Potency entry was “inactive”.

As to `COc1cc(C(C)C)c2c(c1)S(=O)(=O)N(COc1cc(=O)n3cccc(OCCN4CCCCC4)c3n1)C2=O`, the fluorescence, % of fluorescein is -0.188% [at 18.6 µM].

Consider `C(=C/c1ccccc1)/c1ccccc1`, for which the Potency result is “inactive”.

Regarding `CCO[Si](CCCSSSSCCC[Si](OCC)(OCC)OCC)(OCC)OCC`, the Potency result was “inactive”.

Regarding `CCCCCCCCCCCCCOP(=O)(O)O`, the Potency entry is “inactive”.
